Our source for the max response, negative = inhibition values is PubChem BioAssay AID652054 (National Center for Advancing Translational Sciences (NCATS), 2013).

The campaign covered roughly 360,000 compounds. About 9,100 (2.5%) were called active. Not shown: some 4% with an inconclusive outcome. Many of the other results were omitted from the sample, so actives are more common in it than they were. Values without a mark were called inactive. No stated cut-off is given here; in the data, active means max response below about -50%; inconclusive means no clear call, values can overlap the other calls; inactive means above that.
On the % scale 0 is the no-effect control and ±100 the full control effect.

Chain of D(3) dopamine receptor (Homo sapiens) (P35462 whole entry, looked up): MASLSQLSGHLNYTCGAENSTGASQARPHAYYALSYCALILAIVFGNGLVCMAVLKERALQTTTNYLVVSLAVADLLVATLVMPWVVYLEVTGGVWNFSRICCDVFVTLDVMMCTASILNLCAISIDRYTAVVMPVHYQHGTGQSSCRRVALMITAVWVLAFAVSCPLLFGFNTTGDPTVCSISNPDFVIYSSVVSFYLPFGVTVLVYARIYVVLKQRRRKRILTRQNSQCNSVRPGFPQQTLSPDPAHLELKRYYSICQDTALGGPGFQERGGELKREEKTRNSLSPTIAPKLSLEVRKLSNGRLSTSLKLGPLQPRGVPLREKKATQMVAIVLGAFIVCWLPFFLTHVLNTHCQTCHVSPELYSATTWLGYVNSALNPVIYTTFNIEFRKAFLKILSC

The assay concerns the target D(3) dopamine receptor (Homo sapiens) (UniProt P35462). Nature of the assay: qHTS of D3 Dopamine Receptor Antagonist: qHTS. The note with it: D3R cells, DiscoveRx beta-arrestin luminescence, antagonist mode; hits give low values. The gist of the method:
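Cells plated overnight at 1500 cells/well, then exposed to library compounds with dopamine controls for 90 minutes at 37 degrees C. DiscoveRx reagent added for 30–60 minutes at room temperature; luminescence read, quantitative HTS format.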
As for `O=C(c1cccs1)N1C[C@H](n2cc(C3CC3)nn2)[C@@H](O)C[C@@H]1c1ccccc1`, the max response, negative = inhibition is -2.86%.
`CCc1nc2ccc(C(=O)N(C)Cc3ccco3)cn2c1N(C)C(=O)Cc1ccccc1`: the max response, negative = inhibition was 3.24%.
Under `CC(Oc1ccccc1[N+](=O)[O-])C(=O)N/N=C/c1ccoc1` (stereo not drawn) stands -27.6%; under `Cc1nc(Nc2ccc(S(=O)(=O)N3CCCC3)cc2)c2nnn(Cc3ccccc3)c2n1`, -69.4% (active).
Under `COc1cccc(C(O)c2ncc(-c3ccc4ccccc4c3)[nH]2)c1` (stereo not drawn) stands 38.7%; under `C[C@H]1CN([C@@H](C)CO)S(=O)(=O)c2ccc(Br)cc2O[C@H]1CN(C)C(=O)c1cnccn1`, -8.27%; under `Cc1ccc(S(=O)(=O)Nc2nc(C)cc(-n3nc(C)cc3C)n2)cc1`, -12.2%.
On to `CCCCCCCCN1C(=O)[C@H](CC(=O)NCC23CC4CC(CC(C4)C2)C3)C[C@@]2(C(=O)OC)CCCCC=C12`, for which the max response, negative = inhibition was 9.16%.
For the compound `CSC1=NN(c2ccccc2)CN(c2ccccc2)N1C`, the max response, negative = inhibition is -6.6%.
To `O=S1(=O)CC(N2CCN(CCO)CC2)CN1C1CCCC1` (stereo not drawn) belongs 8.42%.
Consider `O=C1c2ccccc2C(=O)c2c1cccc2N1CCN(Cc2ccccc2)CC1`, for which the max response, negative = inhibition is -83% (active).
On to `COC(=O)c1ccc2nc(-c3cccc(Br)c3)c(Cc3ccc(OC)cc3C)n2c1`, for which the max response, negative = inhibition was -25.6%.
In the case of `Cn1c(CC(=O)NNC(=O)c2ccccc2F)nc2ccccc21`, the max response, negative = inhibition is 5.88%.
To `CC1(C(=O)NCc2ccc3c(c2)OCO3)CCN1CCc1ccccc1` (stereo not drawn) belongs -10.3%; to `COc1ccccc1CNC(=O)CCCNS(=O)(=O)c1cccc2nsnc12`, -0.0929%.
As to `Cc1ccccc1NC(=O)Cc1nc(COC(=O)CNC(=O)c2ccc(Cl)cc2Cl)cs1`, the max response, negative = inhibition was -6.28%.
Under `CC(=O)Nc1cc(-c2cccc(CO)c2)cn2c(-c3cccc(C(F)(F)F)c3)cnc12` stands -52.6% (active); under `COc1c(C)cc(C(O)c2ncc(-c3cccc(C(F)(F)F)c3)[nH]2)cc1C` (stereo not drawn), 0%; under `CC1CC2=C(CC1/C=N/NC(N)=S)C(C)(C)CCC2` (stereo not drawn), -76.3% (active).
Under `CN(C)Cc1ccccc1C1(O)c2ccccc2CSc2ccccc21` (stereo not drawn) stands -12.3%; under `CCNC(=O)C1(C)CCN(Cc2ccc(C(=O)OCC)o2)C1` (stereo not drawn), -10.7%.
On to `COC(=O)c1cc(NC(=O)Cc2ccccc2[N+](=O)[O-])ccc1Cl`, for which the max response, negative = inhibition is -7.17%.
In the case of `O=C(CC[C@H]1O[C@@H](n2ccc(=O)[nH]c2=O)[C@H](O)[C@@H]1O)N[C@H](Cc1ccccc1)C(=O)NCc1ccco1`, the max response, negative = inhibition was 23.3%.
Under `O=[N+]([O-])/C=C/c1ccc2c(ccn2Cc2ccccc2)c1` stands -54.4% (active).
As to `CN(C)C(=O)c1cccc(-c2cnc3sc(NCc4ccc5c(c4)OCO5)nn23)c1`, the max response, negative = inhibition was 59.7%.
With `OCCC1CN(Cc2ccc(Oc3ncccn3)cc2)CCN1CCc1ccccc1` (stereo not drawn), the max response, negative = inhibition was -10.3%.
To `O=C(OCc1ccccc1)N1CCC2CC1c1cc(N3CCN(S(=O)(=O)c4cc(Cl)cc(Cl)c4)CC3)ccc12` (stereo not drawn) belongs -1.81%.
To `Nc1ncnc2c1ncn2[C@@H]1O[C@H](C(=O)N2CCSC2)[C@@H](O)[C@H]1O` belongs -26.3%; to `CCN1CCN(c2nc(Nc3cccc(F)c3)nc(N)c2[N+](=O)[O-])CC1`, -76.5% (active); to `CCOC(=O)C1=C(c2ccc(OC)cc2)C(=O)c2ccccc2C1=O`, -64% (active).
Under `O=S1(=O)CC(N2CCN(CCO)CC2)CN1Cc1cn(Cc2cccc(Cl)c2)nn1` (stereo not drawn) stands -8.85%.
Turning to `COc1ccc(CN2CCC(C)(Oc3cccc(F)c3)C2)c2ccccc12` (stereo not drawn), the max response, negative = inhibition is -6.36%.
Take `Nc1nc2cc(Cl)ccc2n1N`: the max response, negative = inhibition is 0%.
`c1ccc(Cc2c(-c3ccco3)nc3c4ccccc4ccn23)cc1`: the max response, negative = inhibition is 21.1%.
As for `Cc1ccc(SC(CC(=O)c2ccc(C(C)(C)C)cc2)C(=O)O)cc1` (stereo not drawn), the max response, negative = inhibition is -80.7% (active).
To `Cc1cc(C)n2c(NCc3ccccc3)c(CC(C)C)nc2n1` belongs 5.03%; to `C[C@H](NS(=O)(=O)c1ccc(Cl)cc1)C(=O)OCC(=O)N1CCOCC1`, -16.5%; to `COc1cc(C)c(C)cc1S(=O)(=O)N1CCCc2ccccc21`, -64.6% (active).
In the case of `COc1ccccc1N1CCN(Cc2ccc(OC)c3ccccc23)CC1`, the max response, negative = inhibition was -67.7% (active).
Under `CCc1nc2ccccc2c(C(=O)NCc2ccc(OC)cc2)c1C` stands -8.59%; under `CCCNC(=O)C1(C)CCCN(Cc2c(C)nn(-c3ccccc3)c2C)C1` (stereo not drawn), 19.2%.
Under `Cc1ccc(-c2nc(CSCC(=O)NC3CCN(Cc4ccccc4)CC3)c(C)o2)cc1` stands -76.3% (active); under `CC1CCCCN1S(=O)(=O)c1ccc(S(=O)(=O)N(CC(=O)Nc2ccccc2)Cc2cccs2)cc1` (stereo not drawn), 28.7%; under `CC(=O)Nc1cc(-c2ccc(N3CCN(C)CC3)cc2)cn2c(-c3cccc(C(=O)N(C)C)c3)cnc12`, 9.1%.
To `COCCNC(=O)c1cc2c(Br)ccc(Br)c2nc1N` belongs -12.2%.
Take `Cc1ccc(C(=O)N/C(=C/c2cccnc2)C(=O)O)cc1`: the max response, negative = inhibition is 0%.
Consider `CC1(C(=O)NS(=O)(=O)c2ccc(C#N)cc2)CCN1C(=O)CC1CCCC1` (stereo not drawn), for which the max response, negative = inhibition was -19%.
In the case of `COc1cccc(CN(C)CC(O)COC(c2ccccc2)c2ccccc2C)c1` (stereo not drawn), the max response, negative = inhibition is -10.2%.
Under `O=C(CC(CC(=O)c1ccccc1)c1ccco1)c1ccccc1` stands 11.4%; under `CC(=O)Nc1cc(-c2ccc(N3CCN(C)CC3)cc2)cn2c(-c3ccc(F)cc3)cnc12`, -13.9%.
To `CCCNC(=O)C1(C)CCN(C(=O)c2cc(F)ccc2C)C1` (stereo not drawn) belongs -11.8%; to `Cc1ccc(S(=O)(=O)N(CCc2ccccc2)c2ccc3c(c2)C2CC3CCN2C(=O)OCc2ccccc2)cc1` (stereo not drawn), 0%; to `CC(C)c1cc(C(=O)N(C)C2CCCN(Cc3ccccc3F)C2)n(C)n1` (stereo not drawn), -9.14%.
